Source: PubChem
Most compounds without a hit are left out; they make up all but 8.1% or so of the library.
SW480 rereplic: inducers of DNA re-replication in SW480 colon cancer cells; SW480 DNA re-replication, Hoechst DNA content imaging, 48 h; Potency, µM (doses to about 46.1 µM), for the others: at the highest dose re-replication activation, hits mostly activators; hit rate 1.8% among 340,000; further: % of control where 0% means no effect; nearly all actives have a fitted effect of over 55% in size
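250 cells/well; 23 nL cpd via pin tool; 48 hr, 37 C, 5% CO2; Hoechst 40 min; imager read of total nuclear intensity, ex 405/em 500-530 nm.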
MCF10A rereplic: inducers of DNA re-replication in MCF 10A breast cells; MCF 10A DNA re-replication, Hoechst nuclear intensity, 48 h; Potency, µM (highest dose often 46.1 µM), for the others: top-dose activity, positive = re-replication, usual class: activators; hit rate 2.9% among 350,000; further: % of control where 0% means no effect; nearly all actives have a fitted effect of over 50% in size
KB-3-1 cytotox: KB-3-1 parental cell cytotoxicity | KB-3-1 viability, CellTiter-Glo ATP luminescence, 72 h | Potency, µM (highest dose often 46.1 µM), actives largely listed as cytotoxic | hit rate 1.4% among 400,000; further: on the % scale 0 is the no-effect control and ±100 the full control effect; nearly all actives have a fitted effect of over 60% in size
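Parental KB-3-1 viability, qHTS format: 72 h compound exposure, 37 °C; CellTiter-Glo; media-only wells and DMSO plates as controls; concentration-effect fits on corrected data.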
KB-V1 cytotox: kills drug-selected multidrug resistant KB-V1 cells | KB-V1 MDR cells viability, CellTiter-Glo, 72 h | Potency, µM (doses to about 46.1 µM), usual class: cytotoxic | hit rate 3.4% among 400,000 | AID 1347076; further: on the % scale 0 is the no-effect control and ±100 the full control effect; nearly all actives have a fitted effect of over 60% in size
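Cytotoxicity toward P-gp-expressing KB-V1 cells was determined as loss of CellTiter-Glo luminescence after 72 h at 37 degrees C. Compounds were tested in quantitative HTS format across a concentration range, with curves fitted to normalized data.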
ELG1 DNA repair: ELG1-dependent DNA repair inhibition | hit rate 2.3% among 330,000 | HEK293T ELG1-luciferase reporter, luminescence, 16 h; DNA damage induced by 5-fluorouridine | Potency, µM (top dose mostly 46.1 µM), without a hit: at the highest dose activity change, negative = inhibition, actives largely listed as inhibitors; further: on the % scale 0 is the no-effect control and ±100 the full control effect; nearly all actives have a fitted effect of over 55% in size
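HEK293T cells expressing luciferase-tagged ELG1 (2,000/well) received 5-Fluorouridine plus compound or DMSO for 16 hr at 37 °C. Luciferase was read by ONE-Glo luminescence after 30 min at room temperature.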
* marks the source's active call; other numbers are inactive results; i = inactive; ? = inconclusive; · = not tested or not shown; [ ] = dose if it differs, or a comment. The call rests on the fitted dose curve; in most records, active means well fitted curve in the direction sought with a large enough effect; inconclusive means small, poorly fitted or top-dose-only effect, or another doubt; inactive means no such curve, though single readings can be large; an effect the other way counts as inactive or inconclusive. Potency means the concentration at half of the fitted maximal effect.

SMILES	SW480 rereplic	MCF10A rereplic	KB-3-1 cytotox	KB-V1 cytotox	ELG1 DNA repair
COc1cc(OC)c(OC)cc1/C=C/c1nc2ccccc2o1	·	·	i	i	·
Cc1nc2c(Cl)cccc2c2c1CC(CBr)O2 (configuration not stated)	2.5%	4.3%	?	i	-17.9%
Cc1nnc(SCC(=O)Nc2c(Cl)cccc2Cl)[nH]c1=O	-14.5%	-0.8%	i	?	25.0%
O=S(=O)(Nc1nc2ccccc2nc1Nc1cccc(S(=O)(=O)N2CCCCC2)c1)c1ccccc1	14.3%	?	14.6µM*	7.31µM*	?
Cc1nc2cc(NS(=O)(=O)c3c(C)c(C)cc(C)c3C)ccc2s1	-1.2%[9.22 µM]	21.1%	12.6µM*	11.2µM*	?
COc1cc(C#Cc2c(-c3cncn3C)n(C)c3ccc(-c4ccc5[nH]ccc5c4)cc23)cc(OC)c1	?	11.2%	i	i	?
Cc1cc(C(=O)N2CCCC(N3CCN(c4cccc(Cl)c4)CC3)C2)no1 (configuration not stated)	0.4%	3.2%	·	·	-2.7%
O=C(O)CN1C(c2ccccc2)=Nc2ccc(Br)cc2C1c1ccccc1 (configuration not stated)	-27.9%	-11.1%	i	i	1.1%
O=C(c1ccccc1)c1cc(Cl)ccc1N1C(=O)C=CC1=O	18.4µM*	?	i	i	?
COc1ccccc1C(=O)Nc1nc(-c2ccc(S(=O)(=O)N3CCOCC3)cc2)cs1	7.5%	?	14.6µM*	4.61µM*	5.17µM*
Cc1ccc(-n2nnnc2Sc2nc([N+](=O)[O-])nn2C)cc1	16.4µM*	?	i	i	?
COc1cccc(C2=NCCc3cc4c(cc32)OCO4)c1OC	-693.0%	1.2%	i	i	-8.1%
O=C(NN1CCOCC1)c1ccc([N+](=O)[O-])cc1	-9.9%	-2.5%	i	i	-5.9%
Cc1ccc(S(=O)(=O)/C(=C/Cl)NC(=O)c2ccccc2)cc1	13µM*	4.11µM*	13µM*	i	?
O=C1CC(c2ccccc2)Cc2[nH]c(=O)c(-c3nc(-c4ccc(F)cc4)cs3)cc21 (configuration not stated)	·	·	4.61µM*	i	·
CCOC(=O)c1nc(NNC(=O)c2ccc([N+](=O)[O-])cc2)sc1C	3.66µM*	25.3%	18.4µM*	?	16.4µM*
O=C(CSC(=S)N1CCCCC1)Nc1nc(-c2ccccc2)c(-c2ccccc2)o1	12.3%	5.8%	i	23.1µM*	-10.7%
Cn1c(SCC(=O)N2CCc3ccccc3C2)nnc1-c1ccncc1	-0.3%	12.2%	i	i	2.7%
CCc1nc(Cl)c(C#N)c2c1CCCC2	1.1%	1.2%	i	i	13µM*
CCOn1c(-n2nc(C)cc2C)nc2ccccc2c1=O	-2.6%	6.1%	i	i	4.9%
O=C1CC(NS(=O)(=O)c2cccnc2)CN1c1ccc(Cl)cc1 (configuration not stated)	0.2%	-1.6%	i	i	6.9%
Cc1ccc(C(=O)C2CCN(CC(=O)NC3CCCCC3)CC2)cc1	5.6%	2.6%	i	13µM*	?
O=C(/C=C/c1ccc(Cl)cc1)c1ccc([N+](=O)[O-])o1	?	8.2µM*	?	?	?
Cc1ccnc(NC(=O)c2c(-c3ccccc3Cl)noc2C)c1	-4.3%	4.0%	i	?	16.2%
COc1cc2c(cc1NC(=O)C(C)OC(=O)C1CC(=O)N(Cc3ccco3)C1)oc1ccccc12 (configuration not stated)	-1.0%[9.22 µM]	?	i	i	?
Cc1cccc(NC(=O)CCN2CCC(C(N)=O)CC2)c1	?	-12.4%	i	i	-6.3%
